Drawing on PubChem BioAssay (NCI), this text covers growth for eight molecules.

Some test systems named below: HCT-15 colon; HT29 colon; SNB-75 CNS; SNB-19 CNS; U251 CNS; PC-3 prostate; SK-MEL-5 melanoma; UACC-62 melanoma; LOX IMVI melanoma; SK-MEL-28 melanoma; EKVX NSCLC; SN12C renal; UO-31 renal; TK-10 renal; ACHN renal; CAKI-1 renal; A498 renal; CCRF-CEM leukemia; MOLT-4 leukemia.
Common to all, as to experiment: NCI-60 one-dose screen, 48 h (100 = growth as untreated, 0 = no growth, -100 = all killed)
Holding throughout (conditions): 10 µM unless noted

About 83,000 compounds went through this panel and 20% of them were active in at least one assay; those are over-represented in the sample as a whole.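 Treatment: one concentration, 48 hours, 96-well format. Scoring: percent growth, with anything below 10 considered active.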 A number with no mark means an inactive call. The source made the active and inactive calls.

In the case of `COC(=O)CNC(=O)[C@@H](OC)[C@@H]1Cc2cc3cc(OC4CC(OC5CC(O)C(O)C(C)O5)C(O)C(C)O4)c(C)c(O)c3c(O)c2C(=O)[C@H]1OC1CC(OC2CC(OC3CC(C)(O)C(O)C(C)O3)C(O)C(C)O2)C(O)C(C)O1` (some centres not stated), the growth in the experiment with HCT-15 colon is 31.5%; in the experiment with HT29 colon, 3.78% (active); in the experiment on SNB-75 CNS, -51.7% (active); in the experiment on SNB-19 CNS it was 9.4% (active); with U251 CNS it was 9.93% (active); in the experiment on PC-3 prostate, 12.9%. The growth in the experiment with SK-MEL-5 melanoma is -44.6% (active); in the experiment with UACC-62 melanoma, -65.2% (active); in the experiment on LOX IMVI melanoma, -15.5% (active); in the experiment on SK-MEL-28 melanoma, -17.2% (active); in the experiment on EKVX NSCLC it was 20.2%; with SN12C renal it was 13.7%. Further, the growth with UO-31 renal is 10.9%; with TK-10 renal, 21%; in the experiment with ACHN renal it was -1.39% (active); in the experiment on CAKI-1 renal it was 43.5%; with A498 renal, -74.3% (active); in the experiment on CCRF-CEM leukemia it was 18%. Moreover, in the experiment on MOLT-4 leukemia, the growth is -2.56% (active).
`CO[C@H]1C[C@@H]2CC[C@@H](C)[C@@](O)(O2)C(=O)C(=O)N2CCCC[C@H]2C(=O)O[C@H]([C@H](C)C[C@@H]2CC[C@@H](OCCO)[C@H](OC)C2)CC(=O)[C@H](C)/C=C(\C)[C@@H](O)[C@H](OC)C(=O)[C@H](C)C[C@H](C)\C=C/C=C/C=C/1C`: the growth is 53.9% in the experiment on HCT-15 colon; 44.1% with HT29 colon; 20.8% in the experiment on SNB-75 CNS; 49.5% with SNB-19 CNS; 42.7% in the experiment on U251 CNS; 44.3% in the experiment with PC-3 prostate. Also, the growth with SK-MEL-5 melanoma was 63.5%; with UACC-62 melanoma, 40.8%; with LOX IMVI melanoma, 40.3%; in the experiment on SK-MEL-28 melanoma, 44%; in the experiment with EKVX NSCLC it was 54.9%; in the experiment on SN12C renal, 54.3%. The growth in the experiment on UO-31 renal is 16.6%; in the experiment on TK-10 renal, 63.8%; in the experiment with ACHN renal, 48.6%; in the experiment on CAKI-1 renal it was 47.6%; in the experiment with A498 renal it was 25.8%; in the experiment on CCRF-CEM leukemia, 35%. Further, in the experiment with MOLT-4 leukemia, the growth was 33.3%.
Take `COc1ccc(-c2cnc(-c3ccc(Cl)cc3)[nH]2)cc1OC`: the growth is 100% with HCT-15 colon; 97.6% in the experiment on HT29 colon; 72.8% with SNB-75 CNS; 96% in the experiment with SNB-19 CNS; 102% in the experiment with U251 CNS; 81.3% in the experiment on PC-3 prostate. Moreover, the growth in the experiment on SK-MEL-5 melanoma is 97.4%; in the experiment with UACC-62 melanoma, 94.6%; in the experiment on LOX IMVI melanoma, 110%; with SK-MEL-28 melanoma, 104%; in the experiment on EKVX NSCLC, 117%; in the experiment with SN12C renal it was 91.6%. In addition, the growth is 95.4% in the experiment on UO-31 renal; 139% with TK-10 renal; 103% with ACHN renal; 121% in the experiment with CAKI-1 renal; 90.6% in the experiment with A498 renal; -55.7% (active) in the experiment with CCRF-CEM leukemia. Further, the growth in the experiment on MOLT-4 leukemia was 106%.
Turning to `C[C@]12O[C@H](C[C@]1(O)CO)n1c3ccccc3c3c4c(c5c6ccccc6n2c5c31)CNC4=O`, the growth in the experiment with HCT-15 colon is -12.4% (active); in the experiment on HT29 colon it was -22.5% (active); with SNB-75 CNS it was -99.4% (active); with SNB-19 CNS it was -20.6% (active); in the experiment on U251 CNS it was -75.1% (active); in the experiment with PC-3 prostate it was -31% (active). For the same molecule, the growth is -87% (active) with SK-MEL-5 melanoma; -49.9% (active) in the experiment with UACC-62 melanoma; -70.5% (active) in the experiment with LOX IMVI melanoma; -85.9% (active) with SK-MEL-28 melanoma; -8.26% (active) in the experiment on EKVX NSCLC; -42% (active) in the experiment with SN12C renal. Besides, the growth is -63.1% (active) in the experiment with UO-31 renal; -81.5% (active) with TK-10 renal; -8.21% (active) with ACHN renal; -96.5% (active) in the experiment on CAKI-1 renal; -96.1% (active) with A498 renal; 0.654% (active) with CCRF-CEM leukemia. Also, the growth in the experiment with MOLT-4 leukemia was -18% (active).
`NC1(C(=O)N[C@@H](CCO)c2ccc(Cl)cc2)CCN(c2ncnc3[nH]ccc23)CC1`: the growth is 58.1% in the experiment with HCT-15 colon; 23.5% in the experiment on HT29 colon; -46.8% (active) in the experiment on SNB-75 CNS; 43.5% with SNB-19 CNS; 34.6% in the experiment on U251 CNS; 49.8% in the experiment with PC-3 prostate. Besides, the growth in the experiment with SK-MEL-5 melanoma is 70.5%; with UACC-62 melanoma it was -15.6% (active); in the experiment on LOX IMVI melanoma it was 40.3%; with SK-MEL-28 melanoma it was 24.7%; with EKVX NSCLC, 61.9%; in the experiment on SN12C renal it was 55.6%. Moreover, the growth was 17.5% with UO-31 renal; 13.7% with TK-10 renal; 53.4% in the experiment with ACHN renal; 34.4% in the experiment on CAKI-1 renal; -46.2% (active) with A498 renal; 41.6% with CCRF-CEM leukemia. Also, in the experiment with MOLT-4 leukemia, the growth is 11.4%.
As to `Cc1[nH]n(C(N)=S)c(=O)c1N=Nc1ccc(S(=O)(=O)Nc2ccncn2)cc1`, the growth with HCT-15 colon is 113%; in the experiment with HT29 colon, 105%; in the experiment with SNB-75 CNS, 73.7%; in the experiment on SNB-19 CNS, 99.8%; in the experiment with U251 CNS, 113%; with PC-3 prostate it was 77.1%. Further, the growth in the experiment with SK-MEL-5 melanoma was 94.6%; with UACC-62 melanoma, 101%; in the experiment on LOX IMVI melanoma it was 87.4%; with SK-MEL-28 melanoma it was 98.9%; in the experiment on EKVX NSCLC, 120%; in the experiment with SN12C renal it was 97.6%. Also, the growth in the experiment on UO-31 renal was 84.6%; in the experiment with TK-10 renal it was 126%; in the experiment with ACHN renal, 106%; with CAKI-1 renal, 155%; in the experiment on A498 renal, 87.4%; in the experiment on CCRF-CEM leukemia, -34.3% (active). The growth with MOLT-4 leukemia is 106%.
For `N#CC[C@H](C1CCCC1)n1cc(-c2ncnc3[nH]ccc23)cn1`, the growth in the experiment on HCT-15 colon was 89.7%; in the experiment with HT29 colon it was 62.9%; with SNB-75 CNS, 33.8%; in the experiment with SNB-19 CNS, 90.7%; in the experiment with U251 CNS, 63.9%; in the experiment on PC-3 prostate, 59%. Besides, the growth in the experiment on SK-MEL-5 melanoma is 84.8%; in the experiment with UACC-62 melanoma it was 82%; in the experiment with LOX IMVI melanoma, 55.3%; in the experiment on SK-MEL-28 melanoma, 79.9%; in the experiment on EKVX NSCLC, 82.7%; with SN12C renal it was 66.3%. Besides, the growth was 26.8% in the experiment on UO-31 renal; 41.5% in the experiment on TK-10 renal; 52.1% in the experiment with ACHN renal; 34.9% with CAKI-1 renal; 64% in the experiment on A498 renal; 58.5% in the experiment on CCRF-CEM leukemia. The growth in the experiment with MOLT-4 leukemia was 56.1%.
In the case of `Cn1nccc1Nc1nccc(-c2ccn([C@H](CO)c3ccc(Cl)c(F)c3)c(=O)c2)n1`, the growth is 94.1% in the experiment with HCT-15 colon; 19.9% in the experiment on HT29 colon; 101% with SNB-75 CNS; 94.1% in the experiment on SNB-19 CNS; 86.2% in the experiment on U251 CNS; 111% in the experiment with PC-3 prostate. Moreover, the growth is 70.7% in the experiment on SK-MEL-5 melanoma; 9.88% (active) in the experiment with UACC-62 melanoma; 58.5% in the experiment with LOX IMVI melanoma; 16.9% in the experiment on SK-MEL-28 melanoma; 93% in the experiment with EKVX NSCLC; 107% with SN12C renal. In addition, the growth was 68% with UO-31 renal; 67.4% in the experiment on TK-10 renal; 90.8% with ACHN renal; 79.9% in the experiment with CAKI-1 renal; 70.5% with A498 renal; 99.8% in the experiment with CCRF-CEM leukemia. The growth in the experiment on MOLT-4 leukemia is 96%.
